PubChem BioAssay AID1347076 (National Center for Advancing Translational Sciences (NCATS), 2019)
About 13,000 (3.2%) of roughly 400,000 compounds were called active. About 18% were inconclusive and are not listed. Calls come from the whole dose curve; as a rule, active = well fitted cell-killing curve with a large enough effect; inconclusive = small, poorly fitted or top-dose-only effect, or effect the other way; inactive = flat fitted curve, though single readings scatter. Shown is part of a subset that was picked to be rich in actives. Where a call stands in place of a potency, no number is given.

test: qHTS assay for MDR1-selective chemotherapeutics: Primary screen using the drug-selected MDR subline cells KB-V1; conditions: KB-V1 MDR cells viability, CellTiter-Glo, 72 h; series mostly up to 46.1 µM; note: nearly all actives have a fitted effect of over 60% in size
In short: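 Compound-treated KB-V1 multidrug-resistant cells, 72 h, 37 degrees C; viability by CellTiter-Glo. Fitted qHTS curves give the values.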
Potency is the fitted concentration of half-maximal effect.

Row | Structure (SMILES) | Potency
1 | Cc1ccc(S(=O)(=O)c2cn(Cc3ccccc3)c3cc(N4CCCC4)c(F)cc3c2=O)c(C)c1 | inactive
2 | COc1ccc(NC(=O)c2nc(-n3nc(C)cc3C)ccc2Cl)cc1Cl | inactive
3 | CCCCCc1c(C)nc(N2CCN(Cc3ccc4c(c3)OCO4)CC2)[nH]c1=O | inactive
4 | Cc1ccccc1NC(=O)Cn1c(=O)n(CC2CCC(C(=O)NCCc3ccccc3)CC2)c(=O)c2ccccc21 (stereo not given) | inactive
5 | C[C@@H]1CN([C@@H](C)CO)C(=O)CCCn2nncc2CO[C@@H]1CN(C)S(=O)(=O)c1ccc(-c2ccccc2)cc1 | inactive
6 | Cc1ccc(S(=O)(=O)N2CCN(c3ncnc4ccccc34)CC2)cc1 | inactive
7 | COc1cc(C(=O)NCCc2csc3nc(-c4ccccc4C)nn23)cc(OC)c1OC | inactive
8 | Cc1ccc(C)c(N2CCN(S(=O)(=O)c3ccc4c(c3)oc(=O)n4C)CC2)c1 | 14.6 µM (active)
9 | CC1(C(=O)NS(=O)(=O)c2cccc(OC(F)F)c2)CCN1C(=O)COc1ccc(Cl)cc1 (stereo not given) | inactive
10 | O=C(Nc1cccc(S(=O)(=O)N2CCCCC2)c1)c1cncc(Br)c1 | inactive
11 | COCCn1c(C)cc(C2=NNC(=Nc3ccc(F)cc3)SC2)c1C | 10.3 µM (active)
12 | O=c1[nH]c(=O)n(Cc2ccco2)c2c1C(C(F)(F)F)(C(F)(F)F)N=C(c1ccco1)N2 | inactive
13 | CCN(CCCNC(=O)c1c(C)oc2ncn(CC(C)C)c(=O)c12)Cc1ccccc1 | inactive
14 | CCN(CCN(C)C)C(=O)c1ccc2nc(C)c(N(C)C(=O)CCc3ccccc3)n2c1 | inactive
15 | CCOC(=O)c1ccc2[nH]c3c(c2c1)CCCC3NC=O (stereo not given) | inactive
16 | COc1ccc(OC)c(Cc2nnc(CCC(=O)NC3CCCC3)o2)c1 | inactive
17 | COC(=O)[C@@]1(Cc2ccc(F)cc2)[C@H]2c3cc(C(=O)N(C)C)n(CCc4c[nH]c5ccc(OC)cc45)c3C[C@H]2CN1C(=O)c1ccccc1 | 18.4 µM (active)
18 | CS(=O)(=O)c1cccc(-c2ccc3nncn3c2)c1 | inactive
19 | CCN1CCN(C(=O)c2ccc(CN(c3ccc(C)c(C)c3)S(C)(=O)=O)cc2)CC1 | inactive
20 | O=C1c2ccccc2C(=O)c2c1cccc2N1CCN(Cc2ccccc2)CC1 | 18.4 µM (active)
21 | COc1ccc(OC)c(NC(=O)C2CCCN2S(=O)(=O)c2ccc3c(c2)CC(C)N3C(C)=O)c1 (stereo not given) | inactive
22 | O=S(=O)(c1ccc(SCc2ccc(Br)cc2)nc1)N1CCOCC1 | 13 µM (active)

Row | Structure (SMILES) | Potency
23 | Nc1ccc(C(=O)N2CCN(S(=O)(=O)c3ccc(Cl)cc3)CC2)cc1[N+](=O)[O-] | inactive
24 | CCOC(=O)c1ccc(NC(=O)C2CC(=O)NC(=Nc3ccc(C)c(C)c3)S2)cc1 (stereo not given) | inactive
25 | COc1ccc(C(=O)OCC(=O)Nc2cc(C)on2)cc1F | inactive
26 | O=C(NCc1ccc(F)cc1)c1cc(C2CCCCN2C(=O)c2ccccn2)on1 (stereo not given) | inactive
27 | CN(C)c1ccc(/C=N/NC(=O)c2ccc(Cn3cc(Br)cn3)o2)cc1 | inactive
28 | O=C(c1cc(C2CCCCN2S(=O)(=O)c2ccccc2)on1)N1CCOCC1 (stereo not given) | inactive
29 | N#CC1=C(SCc2ccc(C#N)cc2)N=C(N)C(c2nc(-c3ccccc3)cs2)C12CCCCC2 (stereo not given) | inactive
30 | C=CCOc1ccccc1/C=N/NC(=O)Cc1ccccc1 | inactive
31 | CN(C)C(CNC(=O)c1cccc(S(=O)(=O)N2CCc3ccccc3C2)c1)c1ccccc1 (stereo not given) | inactive
32 | CCc1ccc(N(CC(=O)Nc2sc3c(c2C(=O)OC)CCCC3)S(C)(=O)=O)cc1 | 9.2 µM (active)
33 | Cc1ccc(C)n1NC(=O)c1ccc([N+](=O)[O-])cc1 | inactive
34 | O=C1NC(c2cc3c(cc2Cl)OCO3)Oc2ccccc21 (stereo not given) | inactive
35 | Cc1occc1C(=O)Nc1nnc(C2CCCCC2)s1 | 16.4 µM (active)
36 | CCCCn1nnnc1C(c1cc2ccccc2o1)N(C)Cc1ccc(Cl)c(Cl)c1 (stereo not given) | inactive
37 | COc1ccc(N2CCN(C(=O)c3ccc4c(Cl)c5c(nc4c3)CCCC5)CC2)cc1 | inactive
38 | CC1Cc2ccccc2N1C(=O)Cn1cnc2ccccc2c1=O (stereo not given) | inactive
39 | CN(C)c1ccc(C=Nc2ccc(/C=C/c3ccnc4ccccc34)cc2)cc1 | inactive
40 | CCc1ccc(-c2cc(C(=O)NN3CCN(C)CC3)c3ccccc3n2)cc1 | inactive
41 | NC(=O)C1CCN(C(=O)c2cccc(NC(=O)c3nsc4ccccc34)c2)CC1 | inactive
42 | OCCNc1ncnc2oc(-c3ccco3)c(-c3ccco3)c12 | inactive
43 | Cc1ccc(OCC(=O)Nc2ccccc2C(=O)NC2CC2)cc1 | 8.2 µM (active)
44 | O=C(Nc1ccccc1F)c1ccc(Cn2cc(Br)cn2)cc1 | inactive

Row | Structure (SMILES) | Potency
45 | CCc1nc2ccc(C(=O)Nc3cccc(OC)c3)cn2c1N(CCC(C)C)CCN(C)C | inactive
46 | CC(C)(C)C(=O)Nc1cccc(-c2ccc[nH]2)n1 | 16.4 µM (active)
47 | c1ccc(CCN2CN=C(Nc3nc4ccccc4o3)NC2)cc1 | 13 µM (active)
48 | O=C(CN1CCCCCC1)Nc1ccc(S(=O)(=O)N2CCCCC2)cc1 | inactive
49 | CCC(c1nnnn1Cc1ccccc1)N(Cc1cc2cc(OC)ccc2[nH]c1=O)CC1CCCO1 (stereo not given) | inactive
50 | Cc1ccccc1CS(=O)(=O)CC1(O)CCN(C(=O)c2cccc(C(F)(F)F)c2)CC1 | 14.6 µM (active)
51 | O=C(CSc1nccn1Cc1ccc(Cl)cc1)NCc1ccccc1 | inactive
52 | CC(C)(C)c1ccc(C(=O)NCc2ccco2)cc1 | inactive
53 | C[C@H]1CN([C@@H](C)CO)S(=O)(=O)c2ccc(Br)cc2O[C@H]1CN(C)C(=O)c1cnccn1 | inactive
54 | O=C(Cc1cccs1)Nc1cccc(-c2nc3ccccc3[nH]2)c1 | 16.4 µM (active)
55 | CCn1c(C)c(C)c2cc(C(=O)N3CCN(c4cccc(C)c4C)CC3)ccc21 | inactive
56 | O=C(c1ccc(Cn2cc([N+](=O)[O-])cn2)o1)N1CCCC1 | inactive
57 | O=C1c2ccccc2C(=O)N1CCCc1nc(-c2ccccc2)no1 | 18.4 µM (active)
58 | Cc1cccc(N2CCN(C(=O)c3cccc(S(=O)(=O)N4CCc5ccccc5C4)c3)CC2C)c1 (stereo not given) | 2.59 µM (active)
59 | CCOC(=O)c1cnc(SCC(=O)Nc2cccc(OC)c2)nc1N | inactive
60 | COc1ccc(N2CCN(C(=O)C3CCN(C(=O)c4ccccc4Cl)CC3)CC2)cc1 | inactive
61 | C[C@H]1CN([C@@H](C)CO)C(=O)c2cc(-c3cccc(F)c3)cnc2O[C@@H]1CN(C)S(C)(=O)=O | inactive
62 | COc1cc(NC(=O)C2CC(c3ccccc3O)=NO2)c(OC)cc1Cl (stereo not given) | inactive
63 | COc1cccc(C(NC(C)=O)c2nc(-c3cnc4ccccc4c3)cs2)c1 (stereo not given) | inactive
64 | COCCCN1C(=O)C(CC(=O)NCc2cccs2)CC(C(=O)N2CCOCC2)=C1C (stereo not given) | inactive
65 | COc1ccc(S(=O)(=O)N/N=C\c2ccc(OC)c(COc3ccc(C)cc3[N+](=O)[O-])c2)cc1 | inactive
